This note sets out measurements from PMC4336329 (PLoS ONE, 2015).

Out of some 310,000 compounds screened, about 14,000 (4.5%) showed an effect of 50% or more. Effects have a minus sign here. Shown is part of a subset that was picked to be rich in strong results.
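Note: peak tail current of the secondary pulse compared with the same well before compound.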

Sequence of human ether-à-go-go-related gene (hERG) potassium channel (Q12809 whole entry, looked up): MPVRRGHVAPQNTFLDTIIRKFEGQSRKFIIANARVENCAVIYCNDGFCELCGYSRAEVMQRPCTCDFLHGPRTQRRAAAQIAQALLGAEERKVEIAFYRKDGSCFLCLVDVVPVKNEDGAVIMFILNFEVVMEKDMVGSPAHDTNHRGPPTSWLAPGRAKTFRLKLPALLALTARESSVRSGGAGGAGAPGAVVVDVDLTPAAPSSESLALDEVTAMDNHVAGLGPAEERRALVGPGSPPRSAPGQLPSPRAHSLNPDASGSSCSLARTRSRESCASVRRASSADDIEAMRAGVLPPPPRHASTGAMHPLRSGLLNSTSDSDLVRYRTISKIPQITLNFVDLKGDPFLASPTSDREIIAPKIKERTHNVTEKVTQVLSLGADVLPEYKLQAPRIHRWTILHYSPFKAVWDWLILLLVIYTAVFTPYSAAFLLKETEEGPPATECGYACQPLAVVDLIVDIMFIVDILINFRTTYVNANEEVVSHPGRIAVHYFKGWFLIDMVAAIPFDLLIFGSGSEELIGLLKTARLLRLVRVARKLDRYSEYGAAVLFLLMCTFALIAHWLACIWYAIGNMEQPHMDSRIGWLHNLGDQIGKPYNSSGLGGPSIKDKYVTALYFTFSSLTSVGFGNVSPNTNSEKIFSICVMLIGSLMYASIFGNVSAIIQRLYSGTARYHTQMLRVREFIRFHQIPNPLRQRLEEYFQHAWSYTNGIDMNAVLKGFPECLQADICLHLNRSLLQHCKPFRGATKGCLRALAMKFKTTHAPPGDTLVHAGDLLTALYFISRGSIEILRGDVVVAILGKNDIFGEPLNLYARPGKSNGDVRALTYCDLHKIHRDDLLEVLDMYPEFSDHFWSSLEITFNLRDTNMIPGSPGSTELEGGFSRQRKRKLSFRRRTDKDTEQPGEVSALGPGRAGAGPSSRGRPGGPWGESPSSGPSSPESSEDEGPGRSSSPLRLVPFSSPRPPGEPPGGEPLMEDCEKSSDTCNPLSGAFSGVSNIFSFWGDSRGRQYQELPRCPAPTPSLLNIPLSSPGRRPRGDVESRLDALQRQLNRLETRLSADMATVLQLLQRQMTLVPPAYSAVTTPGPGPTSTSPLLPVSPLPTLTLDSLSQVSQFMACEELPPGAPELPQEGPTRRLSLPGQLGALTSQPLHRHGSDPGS

The assay has as its target human ether-à-go-go-related gene (hERG) potassium channel (human, UniProt Q12809). Nature of the assay: primary screen, population patch clamp on CHO cells stably expressing hERG; higher = less effect of the substance.
For the molecule `O=C(Cc1ccccc1)N1CCN(C(=O)c2cccs2)CC1`, the “hERG current change (%, negative = inhibition) at 10uM” value came to 6.2%.
Then `Cc1ccc(N=C(N)N=C(N)N)cc1`, with 16.9%; and `CCOC(=O)C1=C(C)Nc2ccccc2N/C1=N\S(=O)(=O)c1cccc(Cl)c1`, with 0.773%; and `O=C(O)CCC(=O)Nc1ccc(F)cc1`, with 12.7%.
With `COc1ccc(C(C(=O)NC2CCCC2)N(C(=O)c2ccoc2C)c2cc(C)cc(C)c2)cc1` (centres unmarked), the “hERG current change (%, negative = inhibition) at 10uM” value is -10.9%.
Then `CCc1cccc(NC(=O)C2CCCN2S(=O)(=O)c2ccc3c(c2)CC(C)N3C(C)=O)c1` (centres unmarked), with -71.2%; and `Nc1c(-c2ccccc2)cnn1-c1ccccc1`, with 12%; and `O=C(O)C1C2C=CC(C2)C1C(=O)Nc1cccc(C(F)(F)F)c1` (centres unmarked), with 8.95%.
For `CC(=O)O[C@@]12CO[C@@H]1C[C@H](OC1OCC(O)C(O)C1O)[C@@]1(C)C(=O)[C@H](O)C3=C(C)[C@@H](OC(=O)[C@H](O)[C@@H](NC(=O)c4ccccc4)c4ccccc4)C[C@@](O)([C@@H](OC(=O)c4ccccc4)C12)C3(C)C` (some centres unmarked), the “hERG current change (%, negative = inhibition) at 10uM” value is recorded as -7.05%.
Then `COc1cc(CNCCN2CCOCC2)ccc1OCC(=O)NC(C)(C)C.Cl`, with 6.17%; and `O=C(Nc1ccc(N2CCCC2)c(Cl)c1)c1ccc(Br)o1`, with -7.29%; and `Cc1ccc(C(=O)NNC(=O)c2cccc(S(=O)(=O)N3CCN(c4ccccc4)CC3)c2)cc1`, with -25.4%.
Then `Cc1ccc(-c2nn3c(C)nnc3c3ccccc23)cc1S(=O)(=O)NCCO`, with 11%.
Then `CC1CN(c2ncnc3c2cnn3-c2ccc(Cl)cc2)CC(C)O1` (centres unmarked), with 0.749%; and `N#CC[C@H](c1ccccc1)N1CCN(Cc2ccccc2)CCC1=O`, with -1.88%; and `Cc1nc2ccc([N+](=O)[O-])cc2c(=O)n1Cc1ccc(Br)cc1`, with 7.76%.
As to `O=C(Cn1cccc1C(=O)c1ccccc1)NCCCN1CCc2ccccc2C1`, the “hERG current change (%, negative = inhibition) at 10uM” value is recorded as -74.1%.
Then `CC(=O)Nc1ccc(S(=O)(=O)N2CCC(C(=O)c3ccc(F)cc3)CC2)cc1`, with -34.6%; and `Cc1ccc(SC(C)c2nc(-c3cccnc3)no2)cc1` (centres unmarked), with -30.5%; and `Cc1cccn2c(=O)c3cc(C(=O)NC(C)c4ccccc4)c(=N)n(CCCn4ccnc4)c3nc12` (centres unmarked), with -68.1%.
Regarding `Cc1cc(Cl)cc(C)c1OCCCCCn1ccnc1`, the “hERG current change (%, negative = inhibition) at 10uM” value is reported as -28.1%.
Regarding `COc1cc(C(=O)NC2CCN(Cc3nnnn3Cc3ccc(F)cc3)CC2)cc(OC)c1OC`, the “hERG current change (%, negative = inhibition) at 10uM” value is recorded as -0.888%.
Then `CCOC(=O)Cn1c(Br)nc2c1c(=O)[nH]c(=O)n2C`, with -58%; and `O=C(C1CCCN(Cc2ccccc2[N+](=O)[O-])C1)N1CCCC1.O=C(O)C(=O)O` (centres unmarked), with 11.4%; and `CC(C)NC(=O)[C@H](CSCc1ccccc1)N1Cc2ccccc2C1=O`, with -40%.
Then `O=C(CCN1CCCCC1)Nc1ccc(Cl)cc1C(=O)c1ccccc1`, with -72.6%; and `CCOC(=O)CN1C(=O)N[C@@H](c2cccc(C(F)(F)F)c2)C(C(C)=O)=C1C`, with 11.8%.
Then `CC(C)CC(=O)Nc1nnc(SCC(=O)NCc2ccc3c(c2)OCO3)s1`, with 17.7%; and `Cc1ccc(S(=O)(=O)Oc2ccc(C(c3c(C)[nH][nH]c3=O)c3c(C)[nH][nH]c3=O)cc2)cc1`, with -1.83%.
On to `COc1ccc(Cn2c(=O)oc3ccc(C)cc32)cc1`, for which the “hERG current change (%, negative = inhibition) at 10uM” value was 1.22%.
Then `COc1cc(OC)cc(C(=O)N[C@H](C(=O)OCC(=O)Nc2cccc(F)c2)C(C)C)c1`, with -5.55%.
`O=C(Nc1ccnn1C1CCN(Cc2ccccc2OCCO)CC1)c1cccc(F)c1`: the “hERG current change (%, negative = inhibition) at 10uM” value was -34.8%.
Then `O=C(Nc1cccc(-n2cnnn2)c1)c1ccco1`, with -0.205%; and `CCC1(CC)NC(=O)N(CC(=O)OC(C)C(=O)Nc2ccc(Cl)cn2)C1=O` (centres unmarked), with -51.7%.
Take `COc1ccc(NC(=O)Nc2nnc(N3CCC(C)CC3)s2)cc1OC`: the “hERG current change (%, negative = inhibition) at 10uM” value was found to be -0.885%.
Regarding `Cn1c(N)c(C(=O)COC(=O)/C=C/c2ccc(OC(F)F)cc2)c(=O)n(C)c1=O`, the “hERG current change (%, negative = inhibition) at 10uM” value is 3.23%.
As for `O=C(NCCCNC(=O)c1ccc(Cl)cc1Cl)c1ccccn1`, the “hERG current change (%, negative = inhibition) at 10uM” value is listed as -2.08%.
Then `COc1ccc(S(=O)(=O)N2CCCC(C(=O)Nc3ccc(NC(=O)c4ccccn4)cc3)C2)cc1` (centres unmarked), with 4.17%; and `Cl.OCCNCc1cccc(OCc2ccc(Cl)cc2)c1`, with -12.9%; and `Cc1ccc(-c2cc[n+](Cc3ccccc3)cc2)cc1.[Cl-]`, with -5.47%.
On to `Cc1ccc(C(=O)NNC(=O)Cn2nnc3ccccc32)cc1`, for which the “hERG current change (%, negative = inhibition) at 10uM” value was 13.3%.
For the molecule `CN(C)S(=O)(=O)c1ccc2c(c1)C(=NO)c1cc(S(=O)(=O)N(C)C)ccc1-2`, the “hERG current change (%, negative = inhibition) at 10uM” value is on record as 14.7%.
Turning to `O=C(Cc1ccc(Cl)cc1)Nc1cc(S(=O)(=O)N2CCOCC2)ccc1N1CCCC1`, the “hERG current change (%, negative = inhibition) at 10uM” value was -37.3%.
Then `CC(CCN1CCN(c2ccccc2)CC1)c1ccccc1.Cl` (centres unmarked), with -54.6%; and `CCOC(=O)c1c(P(=O)(N2CCOCC2)N2CCOCC2)noc1N`, with -0.372%; and `CCN(Cc1ccccc1)C(=O)c1cccnc1`, with 2.64%.
Then `C[C@]12C=CC(=O)C=C1CC[C@H]1[C@@H]3C[C@@H](O)[C@](O)(C(=O)CO)[C@@]3(C)C[C@H](O)[C@@]12F`, with 6.23%.
As to `COc1ccc(NC(=O)CN2CCN(S(=O)(=O)N3CCCCCC3)CC2)cc1`, the “hERG current change (%, negative = inhibition) at 10uM” value is listed as -71.7%.
Then `CCOc1cc(S(=O)(=O)NCc2ccccc2)c(OCC)cc1-n1cnnn1`, with -14.3%.
For the molecule `O=C(NCC1CCCO1)C1CCN(C2CCN(Cc3ccco3)CC2)CC1` (centres unmarked), the “hERG current change (%, negative = inhibition) at 10uM” value is on record as -51%.
Then `O=C(O)CCN1C(=O)CC(N2C(=O)/C(=C/c3ccc(Cl)cc3)SC2=S)C1=O` (centres unmarked), with 18.8%.
For the molecule `Cc1ccc2[nH]c3c(N4CCN(Cc5ccccc5)CC4)ncnc3c2c1`, the “hERG current change (%, negative = inhibition) at 10uM” value was -72.3%.
For `COc1ccc(S(=O)(=O)N2CCc3ccccc32)cc1C(=O)Nc1ccc(C(N)=O)cc1`, the “hERG current change (%, negative = inhibition) at 10uM” value is 9.8%.
Then `COCCSc1nnc(NC(=O)c2cc(C(=O)OC)cc([N+](=O)[O-])c2)s1`, with 11.4%; and `O=C(/C=C/Nc1ccc(S(=O)(=O)Nc2cnc3ccccc3n2)cc1)c1cccnc1`, with -12.9%.
With `N#C/C(=C\c1cccnc1)c1ccc([N+](=O)[O-])cc1`, the “hERG current change (%, negative = inhibition) at 10uM” value is on record as -56.3%.
Then `CCOc1ccc2nc(COC(=O)c3ccco3)c(C(C)=O)[n+]([O-])c2c1`, with 0.493%.
`Cc1c2cnn(CC(=O)NCCCN3CCCCC3)c(=O)c2c(C)n1Cc1ccccc1`: the “hERG current change (%, negative = inhibition) at 10uM” value stood at 9.96%.
Then `Cc1ccc(N2C(=O)CC(Nc3cccc4ccccc34)C2=O)cc1` (centres unmarked), with 27.6%; and `COc1cc(NC(=S)N2CCN(C/C=C/c3ccccc3)CC2)cc(OC)c1`, with -10.7%; and `Cc1ccc(C(=O)c2ccccc2C(=O)OCC(=O)NCCc2ccccc2)cc1`, with -52.5%.
As for `COc1ccc(-c2nnn(CC(=O)c3ccc4c(c3)OCCO4)n2)cc1OC`, the “hERG current change (%, negative = inhibition) at 10uM” value is reported as 9.3%.
Then `CC(=O)N(Cc1ccc(F)cc1)C1=C(NCCc2ccccc2)C(=O)c2ccccc2C1=O`, with -0.648%; and `CC(C)c1ccc(NC2CCCN(C(=O)c3cnc4ccccn4c3=O)C2)cc1` (centres unmarked), with 12%; and `O=C(Nc1ncccn1)c1ccc([N+](=O)[O-])cc1[N+](=O)[O-]`, with -7.61%.
Then `CC(=O)Nc1ccc(N2CCN(c3ccc(F)cc3)CC2)cc1`, with 18.4%; and `CCCCCn1nc(C)c(/C=N\NC(=O)c2cc(C)oc2C)c1C`, with -65.5%.
Then `COc1cccc2cc(C(=O)n3ccc(C)n3)c(=O)oc12`, with 8.24%; and `Cc1ccc(C(=O)Nc2cccnc2)cc1Cl`, with 4.54%.
Regarding `CSc1nc(N2CCOCC2)cc(N2CCOCC2)n1`, the “hERG current change (%, negative = inhibition) at 10uM” value amounted to 7.09%.
Then `CN1CCN(c2ccc(Cl)cc2NC(=O)c2ccc([N+](=O)[O-])cc2)CC1`, with -10.6%; and `COc1ccc(-c2nc(CN3CCN(C(=O)c4ccco4)CC3)c(C)o2)c(OC)c1C`, with -18%.
Then `COc1cc2c(cc1NC(=O)c1cccnc1)CCCC2`, with 14.2%.
`CCN(CC)CCNC(=O)c1cc(Sc2nnc(C)s2)nc2ccccc12`: the “hERG current change (%, negative = inhibition) at 10uM” value was -45.3%.
`O=C(Cn1nc(-c2ccccc2)ccc1=O)Nc1cccc(NC(=O)c2ccccn2)c1`: the “hERG current change (%, negative = inhibition) at 10uM” value is recorded as -0.657%.
Then `COc1ccc(S(=O)(=O)N2CCOc3ccccc32)cc1`, with -1.55%; and `O=C(O)C1=C[C@@H](c2ccccc2)C[C@@H](OCCCCO)O1`, with 8.4%.
Turning to `COc1cccc(/C=N/NC(=O)CNC(=O)c2ccc3c(c2)OCCO3)c1O`, the “hERG current change (%, negative = inhibition) at 10uM” value is given as -0.701%.
In the case of `O=C(Nc1ccc(Br)c(C(F)(F)F)c1)c1ccccc1`, the “hERG current change (%, negative = inhibition) at 10uM” value came out at 27.3%.
Then `Nn1c(COc2ccccc2F)nnc1SCC(=O)NC1CC1`, with 0.387%; and `COc1ccc(CNC/C=C/c2ccccc2)cc1.Cl`, with -42.2%; and `Cc1ccc(C)c(S(=O)(=O)NCCCc2ccccc2)c1`, with -1.65%.
Turning to `CSC1=C(C#N)C(c2ccc(Cl)cc2)C2=C(CC(C)(C)CC2=O)N1` (centres unmarked), the “hERG current change (%, negative = inhibition) at 10uM” value is recorded as -6.94%.
Then `CCCc1cc(N2CCCC2)n2nc(C)c(-c3ccccc3)c2n1`, with 8.36%; and `O=C(c1ccc(C(F)(F)F)cc1)C1CCCN(C2CCSCC2)C1` (centres unmarked), with -71.2%; and `O=C(Nc1ccncc1)c1cccn(Cc2ccccc2)c1=O`, with -55.8%.
On to `CCN(CC)CCCNC(=O)c1[nH]c2ccccc2c1Sc1ccc(Cl)cc1`, for which the “hERG current change (%, negative = inhibition) at 10uM” value is recorded as -89.5%.
Then `CN=C1c2cc3cc(OC)ccc3n2CCN1C.Cl`, with -53%.
As to `Cc1cc(C(=O)N2CCc3c([nH]c4ccccc34)C2c2c(F)cccc2Cl)no1` (centres unmarked), the “hERG current change (%, negative = inhibition) at 10uM” value is on record as 5.46%.
